# In PubChem BioAssay (NCATS):
# Results filed as inconclusive are left out. Active and inactive are the calls of the source. The call rests on the fitted dose curve; in most records, active means well fitted cell-killing curve with a large enough effect; inconclusive means small, poorly fitted or top-dose-only effect, or effect the other way; inactive means no such curve, though single readings can be large or run the other way.
# Assay: Quantitative High-Throughput drug screen in 47 multiple myeloma cell lines against the NCATS MIPE library collection: AMO1_DSMZ cell viability assay (AID 1918927; further: nearly all actives have a fitted effect of over 30% in size)
# Conditions: AMO1 myeloma cells viability, CellTiter-Glo ATP luminescence, 48 h; series mostly up to 45.8 µM; viability, % of DMSO: at the top concentration
# Source text: PI: Beverly A. Mock Ph.D.
# Laboratory of Cancer Biology and Genetics,
# Center for Cancer Research, National Cancer Institute,
# National Institute of Health, Bethesda, Maryland
# Drug resistance and disease progression are common in multiple myeloma (MM) patients, underscoring the need for new therapeutic combinations. […] We hypothesized that effective combinations would reduce MYC expression and enhance p16 activity. […] These preclinical data identify potentially useful drug combinations for evaluation in drug-resistant MM and reveal potential mechanisms of combined drug sensitivity.
# Described herein is the primary MIPE qHTS used to cherrypick compounds. Validated compounds were then further tested for potential synergistic activiy.
# [1] Peat TJ, Gaikwad SM, Dubois W, Gyabaah-Kessie N, Zhang S, Gorjifard S, Phyo Z, Andres M, Hughitt VK, Simpson RM, Miller MA, Girvin AT, Taylor A, Williams D, D'Antonio N, Zhang Y, Rajagopalan A, Flietner E, Wilson K, Zhang X, Shinn P, Klumpp-Thomas C, McKnight C, Itkin Z, Chen L, Kazandijian D, Zhang J, Michalowski AM, Simmons JK, Keats J, Thomas CJ, Mock BA. Drug combinations identified by high-throughput screening promote cell cycle transition and upregulate Smad pathways in myeloma. Cancer Lett. 2023 Aug 1;568:216284. doi: 10.1016/j.canlet.2023.216284. Epub 2023 Jun 24. PMID: 37356470; PMCID: PMC10408729.
# SEQUENCE No. (e.g., 1, 2, 3, etc.); […] (e.g., Cells, Incubation, Reagent, etc.); VALUE and DESCRIPTION.
# 1; Cells; 5 uL; white, solid bottom 1536-well Greiner assay plate.
# 2; Compounds; 23 nL; Kalypsis pin tool (Wako USA) equipped with a 1536-well pin head to transfer to the assay plates.
# 3; Incubation; 48 hours; 37C incubation.
# 4; Reagent;5uL; CellTiter Glo (Promega).
# 5; Detector; 425V; Luminescence; Viewlux PerkinElmer.
# NOTES (numbers refer to Sequence numbers above)
# 1. The cell-based screening methods employed in this study were like those previously published. Briefly, the corresponding myeloma cell lines were screened in 1,536-well plates with 500 cells, 5-uL per well for inhibition of cell viability (assessed by measuring ATP levels with CellTiterGlo).
# 2. NCATS MIPE 4.0 library of approved and investigational drugs were added using the Kalypsis pin tool. Wells treated with DMSO only for 100% viability and media only wells for 0% viability were used as controls.
# 3. The assay plates were covered and incubated for 48 hours in a 37C, 5% CO2 incubator with controlled humidity.
# 4. After 48 hours, CellTilter-GloTM luminescent substrate mix (Promega) reagent was added to the assay plate and plates we incubated for 5 min at room temperature.
# 5. Signal was measured as median relative luminescence units on a ViewLux (PerkinElmer) multiplate reader.
# [1] Heske CM, Davis MI, Baumgart JT, Wilson K, Gormally MV, Chen L, Zhang X, Ceribelli M, Duveau DY, Guha R, Ferrer M, Arnaldez FI, Ji J, Tran HL, Zhang Y, Mendoza A, Helman LJ, Thomas CJ. Matrix Screen Identifies Synergistic Combination of PARP Inhibitors and Nicotinamide Phosphoribosyltransferase (NAMPT) Inhibitors in Ewing Sarcoma. Clin Cancer Res. 2017 Dec 1;23(23):7301-7311. doi: 10.1158/1078-0432.CCR-17-1121. Epub 2017 Sep 12. PMID: 28899971; PMCID: PMC6636827.
# Potency means the concentration at half of the fitted maximal effect.
SMILES,"viability, % of DMSO",Potency
NS(=O)(=O)c1cc2c(cc1Cl)NC(C(Cl)Cl)NS2(=O)=O (stereo not given),108% (inactive),–
OC(Cn1cncn1)(Cn1cncn1)c1ccc(F)cc1F,–,0.0418 µM (active)
Cc1cccc(Nc2ccncc2S(=O)(=O)NC(=O)NC(C)C)c1,98.7% (inactive),–
COc1cc2ncnc(Nc3cccc(Cl)c3)c2cc1OC,–,23.5 µM (active)
CNCC[C@H](Oc1cccc2ccccc12)c1cccs1,–,26.4 µM (active)
C#CCN[C@@H]1CCc2ccccc21,94.9% (inactive),–
NC(=O)c1cccc(N)c1,103% (inactive),–
CC(C)(C)C(=O)OCOP(=O)(COCCn1cnc2c(N)ncnc21)OCOC(=O)C(C)(C)C,–,0.105 µM (active)
NNC(=O)c1ccncc1,107% (inactive),–
CCn1cc(C(=O)O)c(=O)c2cc(F)c(N3CCNCC3)cc21,139% (inactive),–
O=C(O)c1cc(=O)[nH]c(=O)[nH]1,132% (inactive),–
CCCOc1ccc(C(=O)OCCN(CC)CC)cc1N,96.6% (inactive),–
Cc1cc(NS(=O)(=O)c2ccc(N)cc2)no1,116% (inactive),–
NC(=O)N1c2ccccc2CC(=O)c2ccccc21,102% (inactive),–
COc1cc2nc(N3CCCN(C)CC3)nc(NC3CCN(Cc4ccccc4)CC3)c2cc1OC,–,7.43 µM (active)
CC(=O)Oc1ccccc1C(=O)Nc1ncc([N+](=O)[O-])s1,–,13.6 µM (active)
Nc1[nH]c(=O)ncc1F,–,4.69 µM (active)
C[C@@H]1C[C@H]2[C@@H]3CCC4=CC(=O)C=C[C@]4(C)[C@@]3(Cl)[C@@H](O)C[C@]2(C)[C@@]1(OC(=O)c1ccco1)C(=O)CCl,–,1.48 µM (active)
COC(=O)Nc1nc2ccc(Sc3ccccc3)cc2[nH]1,–,0.833 µM (active)
COc1cc(NS(=O)(=O)c2ccc(N)cc2)nc(OC)n1,106% (inactive),–

SMILES,"viability, % of DMSO",Potency
Cc1onc(-c2ccccc2Cl)c1C(=O)N[C@@H]1C(=O)N2[C@@H]1SC(C)(C)[C@@H]2C(=O)O,115% (inactive),–
CS(=O)(=O)c1ccc([C@@H](O)[C@@H](CO)NC(=O)C(Cl)Cl)cc1,98.2% (inactive),–
CNNCc1ccc(C(=O)NC(C)C)cc1,149% (inactive),–
Cc1nnc(NS(=O)(=O)c2ccc(N)cc2)s1,–,1.87 µM (active)
CC1=C(C(=O)O)N2C(=O)[C@@H](NC(=O)C(N)c3ccccc3)[C@H]2SC1 (stereo not given in full),134% (inactive),–
N[C@@H](C(=O)N[C@@H]1C(=O)N2C(C(=O)O)=C(Cl)CS[C@H]12)c1ccccc1,109% (inactive),–
CC(=O)[C@H]1CC[C@H]2[C@@H]3CC=C4C[C@@H](O)CC[C@]4(C)[C@H]3CC[C@]12C,116% (inactive),–
CCOCC(O)COc1ccc(NC(=O)CC[S+](C)C)cc1 (stereo not given),94% (inactive),–
COc1nc(N)nc2c1ncn2[C@@H]1O[C@H](CO)[C@@H](O)[C@@H]1O,127% (inactive),–
CC(C)OC(=O)C(C(=O)OC(C)C)=C1SC=CS1,115% (inactive),–
COc1ccc(C(=O)CC(=O)c2ccc(C(C)(C)C)cc2)cc1,–,1.87 µM (active)
CC[C@H](C)C(=O)O[C@H]1C[C@@H](C)C=C2C=C[C@H](C)[C@H](CC[C@@H]3C[C@@H](O)CC(=O)O3)[C@H]21,106% (inactive),–
CC(C)(C)NC(=O)[C@H]1CC[C@H]2[C@@H]3CC[C@H]4NC(=O)C=C[C@]4(C)[C@H]3CC[C@]12C,–,18.7 µM (active)
Cn1c(=O)c2c(ncn2CC(O)CO)n(C)c1=O (stereo not given),109% (inactive),–
C1CCC(C(CC2CCCCN2)C2CCCCC2)CC1 (stereo not given),–,18.7 µM (active)
CCCCc1oc2ccc(NS(C)(=O)=O)cc2c1C(=O)c1ccc(OCCCN(CCCC)CCCC)cc1,–,9.35 µM (active)
COC(c1ccccc1)(c1ccccc1)[C@H](Oc1nc(C)cc(C)n1)C(=O)O,127% (inactive),–
O=P(O)(O)C(O)(Cc1cccnc1)P(=O)(O)O,121% (inactive),–
C[C@]12C=CC(=O)C=C1CC[C@@H]1[C@@H]2C(=O)C[C@@]2(C)[C@H]1CC[C@]2(O)C(=O)CO,135% [at 23.2 µM] (inactive),–
CN(C)CCc1c[nH]c2ccc(C[C@H]3COC(=O)N3)cc12,103% (inactive),–
